HCV inhibitor – inhibitors of hepatitis C virus infection; Huh7.5.1 HCVcc-Cre infection, luciferase reporter, 44 h; actives 3.4% (n = 340,000); Potency, µM (top dose mostly 41.8 µM), for the others: top-dose activity change, negative = inhibition, usual class: inhibitors; note: potency is the fitted concentration of half-maximal effect
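Infectious HCVcc-Cre (~0.5 moi) was added to cells just after compound, with cells seeded 4 h earlier at 1,000 per well. Luciferase activity after 44 h culture reported infection; substrate was incubated 15 min at room temperature before reading.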
HCMV antiviral – human cytomegalovirus inhibition. HFF cells, HCMV-luciferase reporter, 72 h; active compounds read low. activity change, negative = inhibition, % at 57.5 µM. actives 4.5% (n = 410,000). AID 1259415; in the data active = activity change below about -60%; inconclusive = no clear call, values can overlap the other calls; inactive = above about -39%
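Two compound doses tested in HFFs infected with HCMV-luciferase, MOI 1 PFU/cell, 72 h at 37C. Lysate luminescence read with OneGlo; data normalized against buffer-only and 10uM Salinomycin inhibitor controls.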
Pf growth 96h – P. falciparum growth inhibition at 96 hours; P. falciparum luciferase reporter growth, 96 h; Potency, µM (titrated, usually from 28.7 µM), for the others: top-dose activity change, negative = inhibition, hits mostly inhibitors; actives 6.9% (n = 320,000); note: potency is the fitted concentration of half-maximal effect
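Luminescence readout: decreased luciferase signal marks inhibited growth of reporter-expressing P. falciparum in infected red cells (2% hematocrit, 0.05% parasitemia final), exposed to compound two generations (96 h, 37 C, 5% CO2).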
Pf growth 48h – P. falciparum growth inhibition at 48 hours (one generation) | P. falciparum luciferase growth in erythrocytes, 48 h | Potency, µM (doses to about 28.7 µM), without a hit: top-dose activity change, negative = inhibition, actives largely listed as inhibitors | actives 5.9% (n = 310,000); note: potency is the fitted concentration of half-maximal effect
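Read-out is firefly luciferase luminescence from an integrated reporter in P. falciparum, so falling signal marks reduced parasite growth. Infected erythrocytes were at 2% hematocrit and 0.1% parasitemia (final) in Albumax-supplemented RPMI 1640.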
Lassa entry inh – Lassa virus entry inhibition | Lassa virus pseudotype entry inhibition, cell reporter | Potency, µM (titrated, usually from 37.9 µM), inactives show top-dose activity change, negative = inhibition, actives largely listed as inhibitors | actives 1.2% (n = 300,000) | AID 540256; calls by dose curve; tested in HEK293 cells; note: potency is the fitted concentration of half-maximal effect; nearly all actives have a fitted effect of over 50% in size
MARV entry inh – inhibitors of Marburg virus binding or cell entry. Potency, µM (titrated, usually from 37.8 µM), without a hit: at the highest dose activity change, negative = inhibition, hits mostly inhibitors. Marburg virus pseudotyped entry inhibition, cell reporter. actives 1.8% (n = 300,000); calls by dose curve; tested in HEK293 cells; note: potency is the fitted concentration of half-maximal effect
Numbers without * were called inactive; ? = inconclusive; nt = no result given; [ ] = dose if it differs, or a comment. This is a sample that favours compounds with a hit; in the whole collection about 14% have one here. Unless noted, calls come from the whole dose curve; as a rule, active = well fitted inhibition curve with a large enough effect; inconclusive = small, poorly fitted or top-dose-only effect, or another doubt; inactive = no such curve, though single readings can be large or run the other way. % is set by controls: 0 for no effect and ±100 for the full control effect.

SMILES	HCV inhibitor	HCMV antiviral	Pf growth 96h	Pf growth 48h	Lassa entry inh	MARV entry inh
COc1cc(C(=O)NCC(c2cccs2)N2CCc3ccccc32)cc(OC)c1OC (centres undefined)	?	0	57%	?	?	?
CCOC(=O)C1CCCN(C(=O)c2cc3c(=O)n(C)c4ccccc4c3n2C)C1 (centres undefined)	-3%	-2	8.3µM*	nt	nt	-4%
COc1ccc2c(c1)C(=O)C(=O)N2CC1COc2ccccc2O1 (centres undefined)	-27%	-82*	-17%	?	nt	nt
CCCOc1cccc(C(=O)Nc2cc(-c3ccccc3)no2)c1	nt	-4	nt	nt	22%[46.1 µM]	?
CCOC(=O)C1CCN(S(=O)(=O)c2c(Cl)ccc3nonc23)CC1	nt	-113*	2.3µM*	-23%	nt	nt
COc1ccc(OC)c(-c2cc(C(=O)N3CCc4ccccc4C3)no2)c1	6%	-10	9.3µM*	22%	?	-7%
CCOC(=O)Cn1c(=N)n(Cc2ccc(C(C)(C)C)cc2)c2ccccc21	nt	?	nt	nt	9%[46.1 µM]	nt
CCOC(=O)/C=c1\s/c(=C\c2ccc3cc(OC)ccc3c2)c(=O)n1CC(=O)NCc1ccc2c(c1)OCO2	-29%	-100*	?	?	3%	-22%[46.1 µM]
CN1CCN(C(=O)c2ccc(CNS(=O)(=O)c3cccc(Cl)c3)cc2)CC1	3%	35	?	-14%	-2%	1%
Cc1ccc(OCC(=O)Nc2cccc(C(=O)OCc3cc(=O)n4cc(C)sc4n3)c2)cc1	nt	?	nt	nt	1%[46.1 µM]	nt
COc1ccc(-n2cc(-c3ccc4c(c3)OCO4)n(CC(=O)Nc3cccc(C)c3C)c2=O)c(OC)c1	nt	-86*	nt	nt	?	?
CCOc1cc(/C=N/Nc2nc(=O)[nH]nc2C)ccc1O	-3%	-29	17%	2.3µM*	-5%	1%[46.1 µM]
CCN(CC)S(=O)(=O)c1ccc2oc(C(=O)NC3CCCc4ccccc43)c(C)c2c1 (centres undefined)	?	2	nt	5.2µM*	?	-25%
O=C(N/N=C/c1c[nH]c2ccccc12)c1ccccc1	11%	33	1%	32%	nt	nt
CSc1ccccc1NC(=O)CN(C)CC(=O)c1c(C)[nH]c2ccccc12	?	-5	?	4.1µM*	-2%	10%
CCc1ccc(NC(=O)C2CCCN(S(=O)(=O)c3cnc[nH]3)C2)cc1 (centres undefined)	18%	nt	?	-6%	nt	nt
Cc1nnc(SC(C)C(=O)N2CCc3ccccc32)s1 (centres undefined)	18%	-33	nt	6%	3%	?
COc1ccc(NC(=S)NC2CC3CCC2C3)c(OC)c1 (centres undefined)	-7%	13	?	?	?	23%[46.1 µM]
Cc1ccccc1C(=O)c1cccn1CC(=O)NCCC1=CCCCC1	-6%	?	7%	14%	-11%	-15%[46.1 µM]
C=CCNC(=O)c1ccc2c(c1)S(=O)(=O)c1ccccc1C2=O	25µM*	3	nt	nt	nt	nt
COCCn1c(SCC(=O)Nc2nc(C)c(Cl)cc2Cl)nc2ccccc21	-22%	?	0%	-22%	23µM*	?
CCN(CC)S(=O)(=O)c1ccc2oc(C(=O)N3CCOCC3)c(C)c2c1	-9%	-10	?	-29%	-15%	0%
CCOc1ccc(-c2csc3ncnc(Nc4cccc(O)c4)c23)cc1	nt	-25	nt	nt	-3%[46.1 µM]	?
CC1(C(=O)Nc2ccc3c(c2)OCO3)Cc2c(-c3cccc(C(F)(F)F)c3)ccnc2O1 (centres undefined)	nt	-12	nt	nt	nt	nt
CC1(c2ccc(Cl)cc2)NC(=O)CS1 (centres undefined)	-5%	-33	0.26µM*	18%	-19%	0%[46.1 µM]
SMILES	HCV inhibitor	HCMV antiviral	Pf growth 96h	Pf growth 48h	Lassa entry inh	MARV entry inh
COC(=O)[C@@]12CCCCN1[C@H](c1ccc(-c3ccc(F)cc3)c(OC)c1)[C@@H]1C(=O)N(C)C(=O)[C@@H]12	?	-3	12µM*	13µM*	nt	nt
O=C(c1cc(-c2cccc(Cl)c2)nc2ccccc12)N1CCN(c2ccccn2)CC1	?	-3	53%	?	-1%	?
CC1(C(=O)NS(=O)(=O)Cc2ccccc2C(F)(F)F)CCN1C(=O)c1ccccc1 (centres undefined)	nt	26	nt	nt	nt	nt
O=C1C=CC(=C(c2ccc(O)cc2)c2ccc(O)cc2)C=C1	10µM*	-100*	7.4µM*	7.4µM*	nt	nt
COc1ccccc1C(=O)NNC(=O)CCCN1C(=O)/C(=C/c2cccs2)SC1=S	-4%	-68*	?	?	1%	7%
COc1ccc(CCNC(=O)CS(=O)(=O)Cc2nc(-c3cccc(Cl)c3)oc2C)cc1OC	nt	-20	nt	nt	-7%[46.1 µM]	-6%[46.1 µM]
COc1ccc(-c2nn(-c3ccc(F)cc3F)c3c2cnc2ccc(F)cc23)cc1	nt	16	nt	nt	0%[46.1 µM]	nt
COc1cccc(CC(=O)Nc2cc(S(=O)(=O)N3CCOCC3)ccc2OC)c1	1%	-30	?	-11%	14%	-1%[46.1 µM]
Cc1ccc(S(=O)(=O)N2CCN(C3CCN(Cc4ccccc4)CC3)CC2)cc1	-17%	14	-8%[5.75 µM]	6%	-5%	0%
CCOc1ccccc1NC(=O)N1CCCC(c2nc3c(nnn3Cc3ccc(C)cc3)c(=O)[nH]2)C1 (centres undefined)	-6%	-21	0%	4.1µM*	?	2%
COc1ccc(-c2nn(Cc3ccccc3)cc2C(=O)N2CCN(c3ncccn3)CC2)cc1	5%	?	?	13µM*	nt	nt
COc1ccc(-n2c(CN3CCN(c4ccccn4)CC3)nc3ccc([N+](=O)[O-])cc3c2=O)c(OC)c1	?	56	-1%	12µM*	nt	nt
Cc1ccc(Nc2c3c(nc4ccccc24)CCC3)cc1F	nt	?	nt	nt	-32%[46.1 µM]	?
CC(=O)Nc1ccc(CN(C)c2c(C)nc3ccc(C(=O)NCCCN4CCCC4=O)cn23)cc1	nt	-14	nt	nt	nt	nt
NC1=NC[C@@H](Cc2ccc(O)cc2)N1CCC12CC3CC(CC(C3)C1)C2	?	0	nt	nt	nt	nt
O=C(NC1CC(=O)N(c2cccc(F)c2)C1)C1CC1 (centres undefined)	nt	7	nt	nt	11%[46.1 µM]	nt
CCOc1ccc2c(c1)C(=O)C(=O)N2CC1COc2ccccc2O1 (centres undefined)	-30%	-65*	-6%	?	nt	nt
CCCCCCNC(=O)N[C@@H](C(=O)NCCC[C@H]1CN2C(=NC[C@@H]2Cc2ccccc2)N1CCc1cccc(OC)c1)C(C)C	-14%	nt	1.3µM*	13µM*	nt	nt

High-throughput results deposited in PubChem BioAssay by National Center for Advancing Translational Sciences (NCATS).
